Screening results as filed in PubChem BioAssay.
In the library only some 19% were active in any assay of this set; here they are far more common.
uPA generation = qHTS for Inhibitors of Cell Surface uPA Generation; cell surface uPA generation assay, qHTS; Potency, µM (series often up to 38.3 µM), hits mostly inhibitors; hit rate 0.31% among 330,000; active means well fitted inhibition curve with a large enough effect; inconclusive means small, poorly fitted or top-dose-only effect; inactive means no such curve, though single readings can be large or run the other way; tested in mouse RAW 264.7 cells; further: nearly all actives have a fitted effect of over 55% in size
HT1080-NT tox = qHTS for induction of synthetic lethality in tumor cells producing 2HG: qHTS for the HT-1080-NT fibrosarcoma cell line | HT-1080-NT fibrosarcoma viability, CellTiter-Glo ATP luminescence, 48 h | Potency, µM (titrated, usually from 46.1 µM), hits mostly cytotoxic | hit rate 1.6% among 360,000 | AID 686970, 2013;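 further: NT is the 2HG producing partner of a matched IDH1 knockdown line; nearly all actives have a fitted effect of over 55% in size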
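Viability by CellTiter-Glo luminescence after 48 h compound exposure at 37C of HT-1080-NT cells (750/well, RPMI, 5% FBS). % activity scaled between DMSO wells and medium-only wells, then curve-fitted and categorized by curve class.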
DT40 TDP1 no CPT = qHTS for Inhibitors of human tyrosyl-DNA phosphodiesterase 1 (TDP1): qHTS in cells in absence of CPT; DT40 Tdp1-/- hTDP1 cells, no CPT, ATP luminescence, 48 h; hit rate 15% among 420,000; Potency, µM (titrated, usually from 46.2 µM), actives largely listed as inhibitors; AID 686978, 2013; further: nearly all actives have a fitted effect of over 55% in size
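A cellular qHTS used chicken DT40 cells lacking endogenous Tdp1 but carrying stably transfected human TDP1. Compounds were applied without camptothecin, and cell growth kinetics were judged by ATP-dependent luminescence after ≥48 hr.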
DT40 TDP1 CPT = qHTS for Inhibitors of human tyrosyl-DNA phosphodiesterase 1 (TDP1): qHTS in cells in presence of CPT. chicken DT40 Tdp1-/-;hTDP1 cells + 20 nM CPT, ATP luminescence, 48 h. Potency, µM (top dose mostly 46.2 µM), hits mostly inhibitors. hit rate 12% among 420,000. AID 686979, 2013; further: nearly all actives have a fitted effect of over 55% in size
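Chicken DT40 Tdp1-/- cells complemented with human TDP1, 400 cells/well, exposed to compounds plus 20 nM camptothecin for at least 48 h at 37 C; viability read as ATP content by CellTiter-Glo luminescence.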
HT1080 IDH1KD tx = qHTS for induction of synthetic lethality in tumor cells producing 2HG: qHTS for the HT-1080-IDH1KD cell line | hit rate 2% among 360,000 | AID 686971, 2013 | Potency, µM (highest dose often 46.1 µM), most hits filed as cytotoxic | HT-1080 IDH1 knockdown viability, ATP luminescence, 48 h
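Luminescent ATP read-out (CellTiter-Glo, 10 min at room temperature) after 48 h compound exposure at 37 °C gave viability of IDH1-knockdown HT-1080 cells. Activity was normalised to DMSO and cell-free wells, then fitted as concentration-response curves.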
IL1B secr inh = qHTS for Inhibitors of Inflammasome Signaling: IL-1-beta AlphaLISA Primary Screen; THP-1 LPS/ATP IL-1B secretion, AlphaLISA, 16 h; hits give low values; activity change, % at 57.5 µM; hit rate 4.7% among 360,000; AID 743279, 2014; in the data active means activity change below about -50%; inconclusive means mostly about -30% to -49%
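Secreted IL-1B measured by AlphaLISA bead assay after 16 h compound exposure of THP-1 cells; compounds (final up to 57.5 uM) added 1 h before LPS (250 ng/mL) and ATP (1.25 mM) stimulation; lower signal means less secretion.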
Large screens that a line does not name were inactive. Unless noted, the call rests on the fitted dose curve; in most records, active means well fitted curve in the direction sought with a large enough effect; inconclusive means small, poorly fitted or top-dose-only effect, or another doubt; inactive means no such curve, though single readings can be large; an effect the other way counts as inactive or inconclusive.

Clc1cccc(-c2nnc(-c3ccccc3)o2)c1	DT40 TDP1 no CPT 23.1µM, DT40 TDP1 CPT 16.4µM
COc1cc(SC)ccc1C(=O)Nc1ccc(C)cc1	DT40 TDP1 no CPT inconclusive, IL1B secr inh -56.7 (no result: uPA generation)
CCN(c1ccccc1)S(=O)(=O)c1cccc(C(=O)OCC(=O)c2c(N)n(C)c(=O)n(C)c2=O)c1	DT40 TDP1 no CPT 18µM, DT40 TDP1 CPT inconclusive
Cc1cc(NC(=O)CCCSc2nc(-c3ccco3)cc(C(F)(F)F)n2)no1	none
Cc1ccc(S(=O)(=O)N2C[C@]3(O)C[C@@H]4C(=O)N(c5ccccc5)C(=O)[C@@H]4C[C@]3(OC(=O)Nc3cccs3)C2)cc1	DT40 TDP1 no CPT inconclusive, DT40 TDP1 CPT inconclusive (no result: uPA generation)
Cc1nc(NCCN2CCOCC2)c2oc3ccccc3c2n1	none
CCCN1C(C(=O)c2ccccc2)=C(OC(=O)COc2ccccc2)c2ccccc2S1(=O)=O	DT40 TDP1 no CPT 4.11µM, DT40 TDP1 CPT 4.11µM (no result: uPA generation, HT1080-NT tox, HT1080 IDH1KD tx, IL1B secr inh)
